According to PubChem BioAssay AID463193 (University of Pittsburgh Molecular Library Screening Center, 2010):
Among all 190,000 compounds or so, about 1,900 (1%) were called active. This is one part of a sample in which actives are shown more often than they occur.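 How the source made its calls: active means percentage of spot-positive cells more than 3 SD above its plate mean, without a fluorescence outlier flag or 80% toxicity; inconclusive means no clear call, values can overlap the other calls; inactive means the rest.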

test: GFP-LC3 puncta formation changes – imaging, high-content, MEF GFP-LC3, primary screen (AID 463193); conditions: autophagy, at 10 µM; % cells with GFP-LC3 spots: stronger effect = higher value; toxicity: measured here: cell loss, nuclei count;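 on % cells with GFP-LC3 spots: spot-positive cell cutoff set from DMSO-treated cells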;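 on toxicity: cell loss after 18 h compound exposure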

Structure (SMILES)	% cells with GFP-LC3 spots	toxicity [%]
COc1ccc2cc(-c3[nH]ncc3CNCCn3nc(C)cc3C)ccc2c1	16.9% (inactive)	22
Cn1c(N)c(C(=O)COC(=O)c2cnc(Cl)c(Cl)c2)c(=O)n(C)c1=O	0.712% (inactive)	15.7
Cc1c(/C=N\NC(=O)c2cc3ccccc3o2)c2ccccc2n1C	7.46% (active)	40.9
Cc1cccc2cc3c(N)c(C(=O)N4CCCc5ccccc54)sc3nc12	34.9% (active)	33.8
COc1ccccc1C(c1nnnn1CC1CCCO1)N1CCN(c2ccccc2)CC1 (centres undefined)	0.609% (inactive)	-7.4
COc1cccc(Cn2cnc3c([N+](=O)[O-])c(C)c(C)cc32)c1	6.93% (active)	-2.05
Cc1c(Br)c([N+](=O)[O-])nn1CC(=O)N1CCN(Cc2ccccc2)CC1	3.58% (inactive)	7.29
CCOC(=O)c1[nH]c2c(c1C)C(=O)CC(c1ccc(N(C)C)cc1)C2 (centres undefined)	2.24% (inactive)	-7.4
COc1cccc(OC)c1C(=O)Nc1ccc(N2CCCCC2)cc1	4.97% (inactive)	0.418
COC(=O)c1ccc(C(=O)Nc2cc(Cl)ccc2Cl)cc1NC(=O)c1ccccc1C	29.3% (active)	-19.2
COc1ccc(CC(=O)N2N=C(C)CC2(O)C(F)(F)F)cc1 (centres undefined)	1.78% (inactive)	0.121
O=C(N/N=C/c1coc2ccccc2c1=O)c1cc2ccccc2o1	23.9% (inactive)	5.54
CCC1CCc2c(sc(NC(C)=O)c2C#N)C1 (centres undefined)	6.62% (inactive)	-8.42
COc1ccc(CCNC(=O)CCn2c(=O)oc3ccccc32)cc1OC	4.11% (inactive)	-1.63
Cc1ccc(C2CC(c3cccc(C)c3)n3nc(N)nc3N2)cc1 (centres undefined)	4.2% (inactive)	10.4
COc1ccc([C@H]2[C@H](C(C)=O)N3N=Cc4ccccc4C3C23C(=O)OC(C)(C)OC3=O)cc1 (some centres undefined)	3.81% (inactive)	-2.15
CN(c1ccc2nc3ccccc3c(=O)n2n1)C1CCCCC1	14.8% (inactive)	11.6
CCOC(=O)CC(=O)CSc1nc(-c2ccccc2)cc(-c2ccc(Cl)cc2)c1C#N	3.63% (inactive)	-4.4
COc1ccc(N2CCN(C(=O)CNS(=O)(=O)c3ccc(C)c(C)c3)CC2)cc1	0.151% (inactive)	-10.1
CC[C@H]1OC(=O)[C@H](C)[C@@H](O[C@H]2C[C@@](C)(OC)[C@@H](O)[C@H](C)O2)[C@H](C)[C@@H](O[C@@H]2O[C@H](C)C[C@H](N(C)C)[C@H]2O)[C@](C)(O)C[C@@H](C)[C@@H]2N[C@@H](COCCOC)O[C@H]([C@H]2C)[C@]1(C)O	10.6% (inactive)	20.5
CCCCn1c(N)c(N2CCOCC2)c(=O)n(CC(=O)NCCc2ccccc2)c1=O	1.7% (inactive)	10.6

Structure (SMILES)	% cells with GFP-LC3 spots	toxicity [%]
COc1cccc(C(=O)Nc2ccc(N3CCCC3)cc2)c1	41.2% (active)	21.3
CC1=NN(C(=O)CCc2ccccc2O)C(O)(C(F)(F)F)C1 (centres undefined)	3.31% (inactive)	-3.6
CCn1c(-c2cc(OC)ccc2OC)csc1=Nc1c(C)n(C)n(-c2ccccc2)c1=O	12.4% (active)	-0.744
CCOCCCNC(=O)C(NC(=O)c1ccc(=O)[nH]c1)c1ccc(C)cc1 (centres undefined)	3.93% (inactive)	-0.266
CSc1ncnc2sc(C)c(C)c12	10.2% (inactive)	24.5
COc1ccc(OC)c(S(=O)(=O)NCCC(C)C)c1	7.62% (inactive)	7.42
O=C(O)CS/C(=C\c1ccc(F)cc1)c1nc2ccccc2s1	5.4% (inactive)	-6.27
O=c1c2ccccc2nnn1CSc1nnnn1-c1ccccc1	7.02% (inactive)	5.05
CCCC(=O)n1nc(-c2ccccc2)nc1N	10.8% (inactive)	-5.17
CCN1CCN(C(c2cccnc2)c2cc(Cl)c3cccnc3c2O)CC1 (centres undefined)	0.145% (inactive)	15.1
Cc1ccc(-n2c(O)c(C=Nc3ccc(S(=O)(=O)Nc4ncccn4)cc3)c3ccccc3c2=O)cc1C	3.56% (inactive)	-8.78
CCOc1ccc(/C=N/NC(N)=S)cc1	19.6% (active)	21.8
Cc1c(Cl)cccc1NC(=O)CSc1ccc(-c2cccnc2)nn1	0.277% (inactive)	-2.28
COc1ccc(-n2ncc3c(N4CCc5ccccc54)ncnc32)cc1	10.6% (active)	12.2
O=C(NNC1CC(=O)N(c2cccc(Cl)c2)C1=O)c1cccnc1 (centres undefined)	14.6% (inactive)	-11.8
O=C(/C=C/c1ccc(F)cc1)Nc1cccc(S(=O)(=O)Nc2cccc(C(F)(F)F)c2)c1	3.21% (inactive)	11.4
CCOc1ccccc1NC(=O)c1cccnc1	1.43% (inactive)	1.42
O=C(CSc1nc(-c2ccco2)cc(C(F)(F)F)n1)NCc1cccs1	11.9% (active)	19.8
CCN1C(=O)/C(=C2/Sc3ccccc3N2CCCS(=O)(=O)O)SC1=S	1.02% (inactive)	-10.6
C(=N\N1CCN(c2ccccn2)CC1)/C1=C(N2CCOCC2)C(=C/c2ccccc2)/CC1	21.9% (inactive)	10.4
CCN(CC)C(=O)CN(c1cccc([N+](=O)[O-])c1)S(=O)(=O)c1ccccc1	0.147% (inactive)	2.32
